Measurements published in PubChem BioAssay.

assay: small-molecule binders of probe aInhba, primary screen, biochemical, small-molecule microarray, 635/667 nm fluorescence (AID 1148); settings: higher = more signal;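 note: score merges 667nm spot fluorescence with signal-to-noise for antibody binding to printed compounds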

| SMILES | composite z-score |
| --- | --- |
| CCOC(=O)C1=C[C@@H](C(C)(C)C)N(S(=O)(=O)c2ccc(C)cc2)[C@H]1c1ccc(OC)cc1 | 0.0541 |
| CCCCC(=C=CC[C@H](O)c1ccccc1OCCO)CCO | -0.0762 |
| C=CCC(OC(C)=O)[C@@H]1[C@@H](N(Cc2cccc3ccccc23)C(=O)c2ccc(C)cc2)c2cc(OCCCO)ccc2N1C(=O)Cc1ccc2ccccc2c1 (stereo partly specified) | -0.101 |
| COC(=O)[C@@]1(Cc2ccc(F)cc2)[C@@H]2C(=CC(=O)[C@H]2CC(=O)C(=O)N2CCCC2)CN1C(=O)c1ccccc1 | 0.731 |
| COCCCNC(=O)[C@@]1(c2ccc([N+](=O)[O-])cc2)CC(=O)N(C2CCCCC2)[C@@H]1c1ccc(CO)cc1I | 0.0575 |
| C=CCOC(=O)[C@H]1[C@@H]2C(=O)O[C@@H](c3ccccc3)[C@@H](c3ccccc3)N2[C@@H](c2ccc(OCCOC(=O)[C@H]3C[C@H]4C(=O)NCC(=O)N4[C@H]3c3ccc(O)cc3)cc2)[C@]12C(=O)Nc1ccccc12 | 0.615 |
| CC1CC/C=C\[C@H]2OC34C=CCN(CCN5CCOCC5)C(=O)[C@H]3N(C(CO)C(C)C)C(=O)[C@@H]4C2C(=O)O1 (stereo partly specified) | -0.128 |
| CC(C)c1ccc(NN2C(C(O)c3ccccc3)C=CC3C(=O)N(c4ccccc4)C(=O)C32)cc1 (stereo unspecified) | 0.271 |
| [N-]=[N+]=Nc1ccccc1C[C@@]1(C(=O)NCC(O)CO)N=C(c2ccc(OCCCO)cc2)O[C@@H]1c1ccccc1N=[N+]=[N-] (stereo partly specified) | -0.0504 |
| C=C(CCCC)C(=O)CC[C@@H](OC(C)=O)c1ccc(OCCO)cc1 | 0.0154 |
| CN1C(=O)C2CC=C(C3=CCO[C@@H]3[C@H]3CCCN3S(=O)(=O)c3ccccc3[N+](=O)[O-])CC2C1=O (stereo partly specified) | 0.0516 |
| CC(C)[Si](C#Cc1ccccc1)(O[C@H](c1ccccc1)c1cn(Cc2ccccc2)nn1)C(C)C | -0.222 |
| COCCOC(=O)N1C(=O)[C@@]2(c3cc(C#CCNC(N)=O)ccc31)[C@H](C(N)=O)[C@H]1C(=O)O[C@H](c3ccccc3)[C@H](c3ccccc3)N1[C@@H]2c1ccc(O)cc1 | 0.296 |
| [N-]=[N+]=NCc1ccccc1C[C@]1(C(=O)N2CCCCC2)COC(c2ccc(OCCCO)cc2)=N1 | -0.441 |
| C=CCNC(=O)[C@H]1[C@@H]2C(=O)O[C@@H](c3ccccc3)[C@@H](c3ccccc3)N2[C@@H](c2ccc(OCCO)cc2)[C@]12C(=O)N(C(=O)OCCOC)c1ccc(C#CCC(C(=O)OC)C(=O)OC)cc12 | 0.389 |
| CCCCC(=C=CC[C@@H](O)c1ccccc1OCCO)C[C@@H](O)c1ccccn1 | -0.024 |
| COC(=O)C(CC#Cc1ccc2c(c1)[C@]1(C(=O)N2)[C@H](C(=O)NC[C@H](O)c2ccccc2)[C@H]2C(=O)O[C@H](c3ccccc3)[C@H](c3ccccc3)N2[C@@H]1c1ccc(O)cc1)C(=O)OC | -0.0736 |
| COCCOC(=O)N1C(=O)[C@@]2(c3cc(C#CC4=CCCCC4)ccc31)[C@H](c1ccc(O)cc1)N1[C@H](c3ccccc3)[C@H](c3ccccc3)OC(=O)[C@H]1[C@@H]2C(=O)N1CCc2cc(OC)c(OC)cc2C1 | 0.103 |

| SMILES | composite z-score |
| --- | --- |
| CC[C@@H](O[Si](C#C[Si](C(C)C)(C(C)C)C(C)C)(C(C)C)C(C)C)c1cn(Cc2cccc(Cl)c2)nn1 | -0.124 |
| C=C(CCCC)/C(=C/C[C@@H](OC(C)=O)c1cccc(OCCO)c1)c1cc(C(=O)OC)ccc1OC | -0.0645 |
| CCCN1C(=O)[C@@]2(c3ccc([N+](=O)[O-])cc3)CC(=O)N(C3CCCCC3)[C@@H]2c2ccc(CO)cc21 | -0.168 |
| O=C1O[C@H](c2ccccc2)[C@H](c2ccccc2)N2[C@H]1[C@@H](C(=O)N1CCN(c3ncccn3)CC1)[C@]1(C(=O)Nc3ccc(C#CC4(O)CCCCCC4)cc31)[C@H]2c1ccc(O)cc1 | 0.096 |
| CC[C@@H](O[Si](C#C[Si](C(C)C)(C(C)C)C(C)C)(C(C)C)C(C)C)c1cn([C@H](CO)Cc2ccccc2)nn1 | 0.0104 |
| [N-]=[N+]=NCc1ccccc1[C@H]1OC(c2ccc(OCCCO)cc2)=N[C@@]1(CCS(=O)(=O)c1ccccc1)C(=O)O | -0.13 |
| COC(=O)[C@@]1(Cc2ccc(F)cc2)[C@H]2c3cc(C(=O)N4CCCC4)n(Cc4ccc(OC(F)(F)F)cc4)c3C[C@H]2CN1C(=O)c1ccccc1 | 0.0306 |
| CC(C)(C)OC(=O)CC[C@]1(C(N)=O)N=C(c2ccc(OCCCO)cc2)O[C@H]1c1ccccc1N=[N+]=[N-] | 0.0966 |
| O=C1OCC=C[C@H]2OC34C=CCN(Cn5nnc6ccccc65)C(=O)[C@H]3N(CCO)C(=O)[C@@H]4[C@@H]12 (stereo partly specified) | -0.208 |
| COc1cccc(C)c1NC(=O)O[C@H]1[C@H](OC(=O)Nc2ccc3c(c2)OCO3)[C@H](OC(=O)Nc2ccc3c(c2)OCO3)[C@@H](OC)O[C@@H]1CO | 0.226 |
| CN1C(=O)C2C=CC(C(O)c3cccs3)N(N(c3ccccc3)c3ccccc3)C2C1=O (stereo unspecified) | 0.0422 |
| [N-]=[N+]=NCc1ccccc1[C@H]1OC(c2ccc(OCCCO)cc2)=N[C@@]1(Cc1ccccc1N=[N+]=[N-])C(=O)O | 0.147 |
| C[C@H]1C2[C@H](Cc3ccccc3)NC(=O)[C@]23C(=O)N[C@@H](Cc2ccccc2)C(=O)N2CCC[C@H]2C(=O)NC/C=C/CC/C=C/C3[C@@H]2O[C@]12C (stereo partly specified) | -0.0986 |
| COc1ccc(C(=O)Nc2ccc(CN3C(=O)[C@]4(O[C@H](CC(=O)N(CCO)Cc5ccccc5)[C@@H]([Si](C)(C)c5ccc(OC)cc5)[C@@H]4C)c4ccccc43)cc2)cc1 | -0.128 |
| CCCC=C(CCC)[C@@H](NC(=O)c1ccc(C(=O)OC)cc1)c1ccc(C(=O)OC)cc1 | 0.18 |
| O=C1C2C=CC(C(O)c3ccccn3)N(Nc3ccc([N+](=O)[O-])cc3)C2C(=O)N1c1ccccc1 (stereo unspecified) | 0.0589 |
| O=C1C2C=CC(C(O)C3CCCCC3)N(Nc3ccccc3F)C2C(=O)N1c1ccccc1 (stereo unspecified) | 0.448 |
| C=C(CCCC)/C(=C/C[C@@H](OC(C)=O)c1ccc(OCCO)cc1)c1cc(C(=O)OC)ccc1OC | -0.176 |
